Molecules are shown by their SMILES. Screen size: about 360,000 compounds; about 11,000 (3.1%) were called active. Inconclusive results (about 2%) are left out. Rule as the data show it: active = fluorescence intensity above about 16000; inconclusive = no clear call, values can overlap the other calls; inactive = below that. The full list was thinned out, with actives kept by preference.

The assay in a line: counter-screen for toxin protease inhibitors: compound fluorescence, primary screen, artefact control for toxin protease inhibitor project, biochemical, multiplex microsphere, HTS (AID 624483). Conditions: compound autofluorescence counterscreen, microsphere flow cytometry; stronger effect = higher value. A general note: The purpose of a counterscreen is to sort out artefacts and off-target activity.
For `COc1ccc(C(=O)N2CCCN(C)CC2)c(OC)c1`, the fluorescence intensity is 4060 (inactive). Take `CCOc1cnc(-c2c(-c3ccccc3Cl)noc2C)o1`: the fluorescence intensity was 2480 (inactive). For `COc1cccc(CNC(=O)COc2cc(O)c3c(c2)OC(C)(C)CC3=O)c1` the value was 5480 (inactive). As to `O=C(NC(c1ccccc1)c1ccccc1)N1CCN(CCO)CC1`, the fluorescence intensity is 20400 (active). `CC(Oc1ccc(Cl)cc1)C(=O)Nc1ncccn1` (stereo not given): the fluorescence intensity was 6780 (inactive). Take `COc1ccc(Cl)cc1NC(=O)CN(C)C(=O)CNC(=O)C12CC3CC(CC(C3)C1)C2`: the fluorescence intensity is 22500 (active). `CCOc1cc(S(=O)(=O)NC2CC(C)(C)NC(C)(C)C2)ccc1F`: the fluorescence intensity was 4220 (inactive). The figure for `COc1cccc(CNc2nc(NCc3ccccc3OC)nc3ccsc23)c1` is 2990 (inactive); for `O=C(CSc1nnc(COc2ccc(Cl)cc2)n1Cc1ccco1)N1CCNC1=O` it is 5560 (inactive). Take `CCOc1cc2[nH]c(=O)n(Cc3ccc(C(=O)NCCCN4CCCC4=O)cc3)c(=O)c2cc1OCC`: the fluorescence intensity is 4740 (inactive).

Turning to `COCCNc1nc(Nc2ccccc2Cl)c2sc(-c3ccccc3)cc2n1`, the fluorescence intensity is 3680 (inactive). `COC(=O)c1ccc(OCC(O)CN(CCO)CC(O)Cn2ccc3ccccc32)cc1` (stereo not given): the fluorescence intensity is 2540 (inactive).

With `O=C(OCC(=O)N1CCCCCC1)c1ccc(Cl)nc1`, the fluorescence intensity was 3860 (inactive). As to `Cc1ccc(N(Cc2ccc(C(=O)Nc3ccccc3C(=O)NCc3ccco3)cc2)S(C)(=O)=O)cc1C`, the fluorescence intensity was 25100 (active). `CC1(C)OC(=O)C2=C(C[C@@H](C3CCCCC3)O[C@@H]2c2ccc(Cl)cc2)O1`: the fluorescence intensity is 6270 (inactive).

Turning to `Cc1cc(C)n2c(NCc3ccccc3)c(CC(C)C)nc2n1`, the fluorescence intensity was 6800 (inactive).

For `CCCCNC(=O)Nc1c(C)cc(SC#N)cc1C`, the fluorescence intensity is 2550 (inactive).

With `COCCn1c(CN(Cc2ccccc2)Cc2ccccc2)nc2c1c(=O)n(C)c(=O)n2C`, the fluorescence intensity is 5270 (inactive).

For `O=C(CN1CCN(c2ccccn2)CC1)NC1CCCCC1`, the fluorescence intensity was 5140 (inactive). On to `CC(C)COc1ccc(C(=O)NNC(=O)CCC(=O)c2cccs2)cc1`, for which the fluorescence intensity was 4110 (inactive).

For `CN(C)CCN1CCN(c2cc(-c3cccc(Cl)c3)nc3ccnn23)CC1`, the fluorescence intensity is 3570 (inactive).

Turning to `O=C(/C=C/c1ccc(Cl)cc1)N1CCN(c2ccccc2[N+](=O)[O-])CC1`, the fluorescence intensity was 2480 (inactive). Consider `C=CCNC(=O)c1ccccc1SCc1c(C)noc1C`, for which the fluorescence intensity is 5700 (inactive). For the compound `CC(=O)Nc1ccc(-c2ccnc3c2CC(C(=O)NC(C)C)O3)cc1` (stereo not given), the fluorescence intensity was 3750 (inactive).

For `CC(C)C[C@H]1CNC(=S)N1C[C@H]1CCCN1C[C@H](Cc1ccc(O)cc1)N1C[C@H](Cc2ccc(O)cc2)N(CC2CCCCC2)C1=S`, the fluorescence intensity was 6520 (inactive). As for `CN1CCN(C(=O)N2c3ccccc3CCc3ccccc32)CC1`, the fluorescence intensity was 4530 (inactive). In the case of `O=C(COC(=O)Cc1ccc(Br)cc1)Nc1ccc(N2CCOCC2)cc1`, the fluorescence intensity is 8590 (inactive).

Take `Clc1cccc(Cc2c(-c3cccc(Cl)c3)nc3ccc(Cl)cn23)c1`: the fluorescence intensity is 8680 (inactive).

As to `CC(C)C[C@H]1CNC(=O)C(=O)N1C[C@@H]1CCCN1C[C@H](Cc1ccccc1)N1C[C@H](CC(C)C)N(CC2CCCCCC2)C(=O)C1=O`, the fluorescence intensity is 5660 (inactive). On to `CN(C)C(CNC(=O)c1ccc(OCc2cn3ccccc3n2)cc1)c1ccco1` (stereo not given), for which the fluorescence intensity is 4090 (inactive). In the case of `CCOC(=O)Nc1ccc2c(c1)N(C(=O)CCCl)c1ccccc1[S@]2=O`, the fluorescence intensity is 4240 (inactive). `Cc1cc2oc(=O)cc(CN(C)Cc3ccccc3)c2cc1Cl`: the fluorescence intensity was 6000 (inactive).

Consider `Cc1cc(CNCc2c(C(=O)N(C)Cc3ccccc3)nc3ccccn23)nn1C`, for which the fluorescence intensity is 2160 (inactive).

With `COCCn1c(SCc2nc3cc(OC)c(OC)cc3c(=O)[nH]2)nnc1-c1ccncc1`, the fluorescence intensity is 3550 (inactive). For `COc1cc(NC(=O)CN2C(=O)NC(C)(c3ccc(OC(F)F)cc3)C2=O)cc(OC)c1OC` (stereo not given), the fluorescence intensity is 3820 (inactive).

As to `O=C1NC2(CCCCC2)N=C1c1ccccc1`, the fluorescence intensity was 24900 (active). With `CCn1nc(C)c(NC(=O)/C=C/c2ccc(OC)c(COc3ccc(Br)cc3)c2)c1C`, the fluorescence intensity is 24100 (active).

In the case of `Cc1cccc(-n2ncc(Cl)c(Cl)c2=O)c1`, the fluorescence intensity is 3990 (inactive).

Turning to `COC(=O)Cc1cc(=O)oc2c(C)c(O)ccc12`, the fluorescence intensity is 19200 (active). In the case of `COc1cc(Cn2c3ccc(NC(=O)CC(C)c4ccccc4)cc3c(=O)n2C)ccc1F` (stereo not given), the fluorescence intensity was 3950 (inactive).

For `Cc1ccc(NC(=O)CSc2nnc(COc3ccccc3C)o2)cc1`, the fluorescence intensity was 3160 (inactive).

Regarding `CCc1cc(=O)oc2cc(C)cc(OC(C)C(=O)O)c12` (stereo not given), the fluorescence intensity was 22000 (active).

With `OC[C@@H]1CN(Cc2ccncc2)C[C@H](n2cnc3c(N4CCN(c5ccccc5)CC4)ncnc32)O1`, the fluorescence intensity is 3810 (inactive). For the compound `COC(=O)C1=C(C(=O)c2ccc(C)cc2)C(c2ccccc2)n2nnnc2N1` (stereo not given), the fluorescence intensity was 2650 (inactive). Consider `Cc1cc2c(c(=O)n1C)C(C(C)C)C(C#N)=C(N)O2` (stereo not given), for which the fluorescence intensity was 3460 (inactive). Take `COc1ccc(NS(=O)(=O)c2ccc(C(=O)Nc3c(C)n(C)n(-c4ccccc4)c3=O)cc2)cc1`: the fluorescence intensity is 2940 (inactive). Consider `CCCC(=O)N1CCC1(C)C(=O)NCc1ccc(C(C)C)cc1` (stereo not given), for which the fluorescence intensity was 3880 (inactive). For `CCn1c(=O)cc(SCC(=O)NCc2ccc3c(c2)OCO3)c2ccccc21`, the fluorescence intensity is 23400 (active). Turning to `O=C(OCCN1C(=O)c2ccccc2C1=O)Oc1ccccc1`, the fluorescence intensity was 4060 (inactive). Turning to `CC1(C(=O)NS(=O)(=O)c2ccccc2)CCN1C(=O)C/C=C/c1ccccc1` (stereo not given), the fluorescence intensity was 3600 (inactive). As to `O=S1(=O)CC(N2CCN(Cc3ccccc3F)CC2)CN1Cc1cn(Cc2ccccc2)nn1` (stereo not given), the fluorescence intensity is 5590 (inactive). For `CCOc1ccc(NC(=O)CCS(=O)(=O)c2ccc3c(c2)CCCN3C(=O)CC)cc1` the value was 10500 (inactive). Turning to `COc1ccc(NC(=O)CCS(=O)(=O)c2cc3c(cc2Cl)NC(=O)CO3)cc1OC`, the fluorescence intensity is 4470 (inactive). In the case of `O=C(CN1CCN(S(=O)(=O)c2ccc(Cl)s2)CC1)N1CCCCC1`, the fluorescence intensity is 2870 (inactive). Take `CCc1nnc(NS(=O)(=O)c2ccc(NC(=S)NC(=O)c3cccs3)cc2)s1`: the fluorescence intensity was 3630 (inactive). As to `CCOC(=O)c1c(-c2ccccc2)oc2cc(Br)c(O)c(C=O)c12`, the fluorescence intensity is 3500 (inactive). Consider `CC1CCc2c(nc3ncnn3c2Nc2ccc(OC(F)(F)F)cc2)C1` (stereo not given), for which the fluorescence intensity was 5260 (inactive).

Turning to `C=C(C)CSc1nnc(-c2ccc(C)cc2)n1N`, the fluorescence intensity was 9220 (inactive). `COc1ccc(S(=O)(=O)N2CCCC(C(=O)Nc3ccc(NC(=O)c4ccccn4)cc3)C2)cc1` (stereo not given): the fluorescence intensity is 22100 (active).

As for `O=C(O)c1cccnc1Sc1ncnc2sc3c(c12)CCC3`, the fluorescence intensity is 4510 (inactive). On to `Nc1nnnn1/N=C/c1cccc(Br)c1`, for which the fluorescence intensity is 3440 (inactive). The figure for `COc1cccc(-c2cc(NC(C)=O)c3ncc(-c4cccc(C(C)=O)c4)n3c2)c1` is 3560 (inactive); for `O=C1CN(C(=O)COC(=O)/C=C/c2ccc(F)cc2)c2ccccc2N1` it is 2990 (inactive); for `Cc1ccccc1CSc1nnc(CCCCCNC(=O)OC(C)(C)C)o1` it is 3660 (inactive). The figure for `CN(C)CCNC(=O)c1cccc(-c2cnc3c(NC=O)cc(-c4cccc(C(F)(F)F)c4)cn23)c1` is 3700 (inactive); for `COc1ccc(COC[C@H](CC(C)C)N2CCN(C(=O)c3cccc(C(F)(F)F)c3)CCC2=O)cc1` it is 4210 (inactive); for `Cc1c(C=O)c2ccccn2c1C(=O)c1ccncc1` it is 20400 (active).

`CCCNC(=O)c1cc(C2CCCN(C(=O)c3ccc4c(c3)CCO4)C2)on1` (stereo not given): the fluorescence intensity is 3960 (inactive). Take `COc1ccc(NC(=O)NNC(=O)COc2cc(C)c(Cl)c(C)c2)c(OC)c1`: the fluorescence intensity was 4710 (inactive). Take `O=C1c2cccc3c([N+](=O)[O-])ccc(c23)C(=O)N1CC1CCCO1` (stereo not given): the fluorescence intensity was 3530 (inactive). On to `CCOC(=O)CSc1nnc(CNC(=O)c2ccco2)n1-c1ccc(F)cc1`, for which the fluorescence intensity was 8100 (inactive).

Consider `O=S(=O)(N1CCCCC1)N1CCNCC1`, for which the fluorescence intensity was 9990 (inactive). The figure for `Cc1ccc(-c2nc3ccc(Br)cn3c2Cc2ccccc2C(F)(F)F)cc1` is 5850 (inactive). The figure for `CCNC(=O)C1(C)CCN(Cc2ccc(C(=O)OCC)o2)C1` (stereo not given) is 4060 (inactive); for `CCn1c(SCC(=O)NCC2CCCO2)nc2cc(S(=O)(=O)N3CCCCC3)ccc21` (stereo not given) it is 3450 (inactive). In the case of `Nc1nc2c(ncn2[C@@H]2O[C@H](CNS(=O)(=O)N3CCc4ccccc4C3)[C@@H](O)[C@H]2O)c(=O)[nH]1`, the fluorescence intensity was 5780 (inactive). `CCN1CCN(C2CCCCC2NS(=O)(=O)c2ccc(Cl)cc2)CC1` (stereo not given): the fluorescence intensity was 5580 (inactive). With `COc1ccc(C2/C=C\CN(S(=O)(=O)c3cccs3)CC(=O)N2Cc2ccc(F)cc2)cc1` (stereo not given), the fluorescence intensity was 3100 (inactive). With `CC(C)(C)NC(=O)CSC(=Nc1ccccc1F)NC#N`, the fluorescence intensity is 21400 (active).

For `CS(=O)(=O)N1CCN(c2ccc(C(=O)NC3C4CC5CC(C4)CC3C5)cc2[N+](=O)[O-])CC1` (stereo not given), the fluorescence intensity was 17000 (active). As for `O=C(CSc1nc2ccccc2c(=O)n1Cc1ccc(F)cc1)NCC1CCCO1` (stereo not given), the fluorescence intensity was 6760 (inactive). Take `O=c1c2ccccc2nc(-c2ccc(Cl)cc2Cl)n1-c1ccncc1`: the fluorescence intensity is 18700 (active).

For the compound `O=S(=O)(NCc1ccccn1)c1ccc(Br)s1`, the fluorescence intensity was 18000 (active).

As for `CC1(Oc2ccccc2-c2ccno2)CCN(Cc2ccc(-c3ccccc3)o2)C1` (stereo not given), the fluorescence intensity is 3970 (inactive). Consider `CCCNC(=S)N1CCCC(c2nc3ccccc3[nH]2)C1` (stereo not given), for which the fluorescence intensity was 4060 (inactive). Turning to `CC(=NC1CCN(Cc2ccccc2)CC1)c1c(O)[nH]c(=O)[nH]c1=O`, the fluorescence intensity was 22800 (active). In the case of `CC(C)CC(=O)N1CCC(O)(CS(=O)(=O)Cc2ccccc2)CC1`, the fluorescence intensity was 10100 (inactive). Take `Cc1cc(C(=O)N2CCCC2(C)C(=O)O)c(C)o1` (stereo not given): the fluorescence intensity was 4080 (inactive). For the compound `CCOc1ccc(CNC(=O)C2CCCN(c3nnc(C)c4c(C)n(-c5ccccc5)nc34)C2)cc1` (stereo not given), the fluorescence intensity was 9860 (inactive). For `CCOc1ccccc1NC(=O)c1cccnc1` the value was 3020 (inactive); for `CC(=NC1CCN(Cc2ccccc2)CC1)c1c(O)n(C)c(=O)n(C)c1=O`, 22500 (active); for `OC(c1nc2ccc(F)cc2[nH]1)C(O)c1nc2ccc(F)cc2[nH]1` (stereo not given), 3790 (inactive). On to `CCCOc1cc(C)c(S(=O)(=O)n2nnc3ccccc32)cc1C`, for which the fluorescence intensity is 16800 (active). On to `CN1OC[C@@H]2CN(C(=O)C(C)(C)C)[C@H](c3ccc(-n4ccnc4)cc3)C[C@@H]21`, for which the fluorescence intensity was 4320 (inactive). In the case of `COC(=O)c1ccccc1NC(=O)C1CCN(S(=O)(=O)c2cc(OC)ccc2OC)CC1`, the fluorescence intensity was 16400 (active).

The values above are taken from PubChem BioAssay AID624483 (NMMLSC, 2012).
